The target in assay [1] is T1, Ephrin type-B receptor 1 (Homo sapiens) (UniProt P54762).
T1 sequence (whole entry): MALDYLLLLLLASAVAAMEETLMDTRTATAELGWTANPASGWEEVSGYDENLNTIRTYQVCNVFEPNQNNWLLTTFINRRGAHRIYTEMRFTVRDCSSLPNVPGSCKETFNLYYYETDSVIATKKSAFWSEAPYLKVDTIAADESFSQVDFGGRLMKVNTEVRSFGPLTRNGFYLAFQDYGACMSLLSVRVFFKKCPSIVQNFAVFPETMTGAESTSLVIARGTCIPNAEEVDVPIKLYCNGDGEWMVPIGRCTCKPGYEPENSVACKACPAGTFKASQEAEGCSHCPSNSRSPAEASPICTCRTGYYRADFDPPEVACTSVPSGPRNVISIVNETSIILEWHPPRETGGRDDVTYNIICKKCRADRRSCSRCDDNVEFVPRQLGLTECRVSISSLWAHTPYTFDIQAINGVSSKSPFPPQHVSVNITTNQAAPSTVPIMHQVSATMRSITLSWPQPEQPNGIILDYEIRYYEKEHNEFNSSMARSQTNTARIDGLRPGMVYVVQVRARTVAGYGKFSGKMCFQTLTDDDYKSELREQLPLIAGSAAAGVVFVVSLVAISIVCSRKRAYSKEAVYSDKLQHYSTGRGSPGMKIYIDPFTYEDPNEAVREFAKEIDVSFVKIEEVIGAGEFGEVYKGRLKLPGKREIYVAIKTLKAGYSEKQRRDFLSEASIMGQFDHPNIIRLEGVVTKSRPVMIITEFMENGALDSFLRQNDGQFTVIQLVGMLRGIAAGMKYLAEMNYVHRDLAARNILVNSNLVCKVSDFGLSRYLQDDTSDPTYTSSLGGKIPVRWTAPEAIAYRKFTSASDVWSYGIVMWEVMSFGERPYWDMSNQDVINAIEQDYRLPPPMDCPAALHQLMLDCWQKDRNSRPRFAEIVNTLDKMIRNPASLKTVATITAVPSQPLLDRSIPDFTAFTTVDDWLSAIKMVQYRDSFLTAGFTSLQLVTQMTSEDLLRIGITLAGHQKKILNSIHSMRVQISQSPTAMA
The following applies: at 10 µM.

The target of assay [2] is T2, Ephrin type-B receptor 2 (Homo sapiens) (UniProt P29323).
T2 sequence (whole entry): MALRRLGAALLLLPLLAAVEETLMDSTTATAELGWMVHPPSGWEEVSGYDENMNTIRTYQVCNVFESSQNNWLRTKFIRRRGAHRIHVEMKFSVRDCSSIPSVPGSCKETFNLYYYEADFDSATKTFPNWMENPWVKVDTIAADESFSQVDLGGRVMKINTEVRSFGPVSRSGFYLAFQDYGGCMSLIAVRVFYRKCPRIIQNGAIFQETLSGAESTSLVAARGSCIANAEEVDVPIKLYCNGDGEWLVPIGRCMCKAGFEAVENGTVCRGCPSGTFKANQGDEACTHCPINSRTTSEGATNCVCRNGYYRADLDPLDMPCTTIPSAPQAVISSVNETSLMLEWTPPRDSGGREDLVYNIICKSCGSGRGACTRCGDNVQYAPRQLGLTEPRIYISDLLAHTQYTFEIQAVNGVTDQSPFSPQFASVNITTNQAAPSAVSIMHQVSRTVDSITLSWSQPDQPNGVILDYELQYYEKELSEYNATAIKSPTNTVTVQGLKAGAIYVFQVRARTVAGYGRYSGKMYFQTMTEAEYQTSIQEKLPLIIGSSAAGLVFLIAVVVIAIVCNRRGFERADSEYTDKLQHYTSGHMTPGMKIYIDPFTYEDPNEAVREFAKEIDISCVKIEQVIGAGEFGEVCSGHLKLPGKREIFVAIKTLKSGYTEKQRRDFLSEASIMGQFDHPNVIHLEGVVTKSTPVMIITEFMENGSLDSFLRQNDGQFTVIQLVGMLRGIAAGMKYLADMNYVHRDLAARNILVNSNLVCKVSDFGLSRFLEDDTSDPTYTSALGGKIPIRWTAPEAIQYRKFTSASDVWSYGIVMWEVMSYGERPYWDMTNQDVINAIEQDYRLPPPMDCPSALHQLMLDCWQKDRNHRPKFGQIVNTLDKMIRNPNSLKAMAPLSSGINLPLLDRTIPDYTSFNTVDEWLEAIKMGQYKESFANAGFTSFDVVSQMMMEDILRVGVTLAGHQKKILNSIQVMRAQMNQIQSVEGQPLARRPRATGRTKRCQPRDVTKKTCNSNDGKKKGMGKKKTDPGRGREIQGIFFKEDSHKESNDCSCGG
The following applies: at 1 µM.

Assay [3] addresses T2, Ephrin type-B receptor 2 (Homo sapiens). The following applies: at 10 µM.
The target of assay [4] is T3, Ephrin type-B receptor 3 (Homo sapiens) (UniProt P54753).
T3 sequence (whole entry): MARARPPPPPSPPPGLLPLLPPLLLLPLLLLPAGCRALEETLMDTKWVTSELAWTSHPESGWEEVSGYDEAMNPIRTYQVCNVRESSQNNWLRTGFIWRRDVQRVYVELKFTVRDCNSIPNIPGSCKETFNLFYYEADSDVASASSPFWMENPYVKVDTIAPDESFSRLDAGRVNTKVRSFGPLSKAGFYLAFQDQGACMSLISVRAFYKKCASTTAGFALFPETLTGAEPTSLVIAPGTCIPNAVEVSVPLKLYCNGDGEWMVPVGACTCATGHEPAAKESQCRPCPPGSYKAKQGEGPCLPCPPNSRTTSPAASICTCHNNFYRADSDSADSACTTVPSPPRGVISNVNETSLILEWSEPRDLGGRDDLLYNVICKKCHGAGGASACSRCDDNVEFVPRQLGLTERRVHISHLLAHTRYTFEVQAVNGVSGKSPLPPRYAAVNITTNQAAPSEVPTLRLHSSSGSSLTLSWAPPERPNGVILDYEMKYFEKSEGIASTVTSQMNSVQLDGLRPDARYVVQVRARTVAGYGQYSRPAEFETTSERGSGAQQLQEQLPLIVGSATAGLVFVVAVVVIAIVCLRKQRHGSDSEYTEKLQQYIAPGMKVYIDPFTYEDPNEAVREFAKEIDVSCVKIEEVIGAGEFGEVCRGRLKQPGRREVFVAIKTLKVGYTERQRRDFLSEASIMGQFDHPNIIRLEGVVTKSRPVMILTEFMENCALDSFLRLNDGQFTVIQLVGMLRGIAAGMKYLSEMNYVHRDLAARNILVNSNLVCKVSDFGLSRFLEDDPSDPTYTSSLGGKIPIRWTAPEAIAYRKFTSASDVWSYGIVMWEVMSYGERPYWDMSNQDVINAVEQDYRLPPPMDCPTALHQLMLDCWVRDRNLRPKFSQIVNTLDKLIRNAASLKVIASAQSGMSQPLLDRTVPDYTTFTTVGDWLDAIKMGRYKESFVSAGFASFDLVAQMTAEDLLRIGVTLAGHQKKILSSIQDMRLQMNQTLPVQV
To be noted: at 1 µM.

In assay [5] the target is T3, Ephrin type-B receptor 3 (Homo sapiens). To be noted: at 10 µM.
The target in assay [6] is Fibroblast growth factor receptor 1 (Homo sapiens) (UniProt P11362). To be noted: at 1 µM.
Assay [7] has the same target. To be noted: at 10 µM.
The target in assay [8] is Fibroblast growth factor receptor 3 (Homo sapiens) (UniProt P22607). The following applies: at 1 µM.
Assay [9] shares this target. To be noted: at 10 µM.
For assay [10], the target named is Fibroblast growth factor receptor 4 (Homo sapiens) (UniProt P22455). To be noted: at 1 µM.
Assay [11] has the same target. The following applies: at 10 µM.
Assay [12] concerns the target T4, Ephrin type-B receptor 4 (Homo sapiens) (UniProt P54760).
T4 sequence (whole entry): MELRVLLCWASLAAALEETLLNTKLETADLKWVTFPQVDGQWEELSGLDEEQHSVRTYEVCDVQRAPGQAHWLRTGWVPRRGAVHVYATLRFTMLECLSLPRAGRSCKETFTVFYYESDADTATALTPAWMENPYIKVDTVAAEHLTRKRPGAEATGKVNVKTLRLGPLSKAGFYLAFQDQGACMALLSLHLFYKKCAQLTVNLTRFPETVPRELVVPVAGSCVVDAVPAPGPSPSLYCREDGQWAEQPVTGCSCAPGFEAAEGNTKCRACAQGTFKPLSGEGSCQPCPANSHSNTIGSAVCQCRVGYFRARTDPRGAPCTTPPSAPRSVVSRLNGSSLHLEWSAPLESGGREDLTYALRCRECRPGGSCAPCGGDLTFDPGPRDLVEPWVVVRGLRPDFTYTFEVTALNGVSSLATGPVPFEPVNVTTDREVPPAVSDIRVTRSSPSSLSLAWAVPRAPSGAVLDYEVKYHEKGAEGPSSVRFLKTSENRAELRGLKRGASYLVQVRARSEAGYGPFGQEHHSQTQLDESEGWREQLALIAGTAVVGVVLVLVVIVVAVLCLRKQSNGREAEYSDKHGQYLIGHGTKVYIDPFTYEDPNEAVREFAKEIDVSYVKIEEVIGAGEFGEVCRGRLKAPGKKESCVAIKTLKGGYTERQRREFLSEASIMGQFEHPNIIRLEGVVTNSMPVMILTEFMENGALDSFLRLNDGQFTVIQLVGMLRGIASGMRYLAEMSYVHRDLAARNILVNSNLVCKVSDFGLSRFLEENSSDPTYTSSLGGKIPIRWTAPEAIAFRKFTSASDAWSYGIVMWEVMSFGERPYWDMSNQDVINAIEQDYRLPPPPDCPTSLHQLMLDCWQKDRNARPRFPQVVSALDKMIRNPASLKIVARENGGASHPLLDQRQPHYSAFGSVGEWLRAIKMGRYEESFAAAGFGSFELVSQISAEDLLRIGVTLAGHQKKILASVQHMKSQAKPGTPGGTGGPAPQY
To be noted: at 1 µM.

The target in assay [13] is T4, Ephrin type-B receptor 4 (Homo sapiens). To be noted: at 10 µM.
The target of assay [14] is Receptor tyrosine-protein kinase erbB-4 (Homo sapiens) (UniProt Q15303). The following applies: at 1 µM.
The target is the same in assay [15]. The following applies: at 10 µM.
The target in assay [16] is Focal adhesion kinase 1 (Homo sapiens) (UniProt Q05397). To be noted: at 1 µM.
The target is the same in assay [17]. To be noted: at 10 µM.
The target of assay [18] is Fibroblast growth factor receptor 2 (Homo sapiens) (UniProt P21802). The following applies: at 1 µM.
The target is the same in assay [19]. To be noted: at 10 µM.
Assay [20] concerns the target Tyrosine-protein kinase Fer (Homo sapiens) (UniProt P16591). To be noted: at 1 µM.

Usually residual activity stands for the signal under treatment as a percentage of the control signal.

Sequence of Focal adhesion kinase 1 (Homo sapiens) (Q05397 2-1052 limits assumed): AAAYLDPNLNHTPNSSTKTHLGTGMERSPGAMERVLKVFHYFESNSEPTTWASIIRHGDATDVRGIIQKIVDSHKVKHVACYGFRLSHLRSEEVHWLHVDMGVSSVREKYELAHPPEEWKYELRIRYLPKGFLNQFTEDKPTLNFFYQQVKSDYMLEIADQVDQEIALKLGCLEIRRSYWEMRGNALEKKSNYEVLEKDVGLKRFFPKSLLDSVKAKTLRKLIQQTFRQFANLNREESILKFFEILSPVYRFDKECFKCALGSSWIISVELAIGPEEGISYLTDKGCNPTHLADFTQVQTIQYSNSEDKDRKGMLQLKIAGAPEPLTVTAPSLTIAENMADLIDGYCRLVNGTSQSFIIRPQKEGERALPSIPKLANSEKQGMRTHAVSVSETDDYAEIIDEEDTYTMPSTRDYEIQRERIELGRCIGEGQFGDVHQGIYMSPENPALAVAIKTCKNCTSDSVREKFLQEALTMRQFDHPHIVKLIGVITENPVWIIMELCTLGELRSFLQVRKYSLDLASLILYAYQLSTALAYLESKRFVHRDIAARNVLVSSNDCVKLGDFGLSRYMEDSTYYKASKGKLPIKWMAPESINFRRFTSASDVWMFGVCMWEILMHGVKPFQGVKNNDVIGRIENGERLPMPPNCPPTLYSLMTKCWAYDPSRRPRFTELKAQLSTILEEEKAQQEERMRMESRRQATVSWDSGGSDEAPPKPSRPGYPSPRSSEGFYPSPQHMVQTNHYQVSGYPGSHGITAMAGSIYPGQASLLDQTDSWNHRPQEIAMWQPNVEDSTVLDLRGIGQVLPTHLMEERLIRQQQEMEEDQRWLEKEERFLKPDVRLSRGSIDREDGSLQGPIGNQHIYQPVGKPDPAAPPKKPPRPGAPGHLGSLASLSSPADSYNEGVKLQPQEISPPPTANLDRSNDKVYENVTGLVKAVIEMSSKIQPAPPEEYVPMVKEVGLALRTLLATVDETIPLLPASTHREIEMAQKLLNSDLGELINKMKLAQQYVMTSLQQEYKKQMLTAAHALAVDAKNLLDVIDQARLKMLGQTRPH
Sequence of Fibroblast growth factor receptor 2 (Homo sapiens) (P21802 22-821 limits assumed): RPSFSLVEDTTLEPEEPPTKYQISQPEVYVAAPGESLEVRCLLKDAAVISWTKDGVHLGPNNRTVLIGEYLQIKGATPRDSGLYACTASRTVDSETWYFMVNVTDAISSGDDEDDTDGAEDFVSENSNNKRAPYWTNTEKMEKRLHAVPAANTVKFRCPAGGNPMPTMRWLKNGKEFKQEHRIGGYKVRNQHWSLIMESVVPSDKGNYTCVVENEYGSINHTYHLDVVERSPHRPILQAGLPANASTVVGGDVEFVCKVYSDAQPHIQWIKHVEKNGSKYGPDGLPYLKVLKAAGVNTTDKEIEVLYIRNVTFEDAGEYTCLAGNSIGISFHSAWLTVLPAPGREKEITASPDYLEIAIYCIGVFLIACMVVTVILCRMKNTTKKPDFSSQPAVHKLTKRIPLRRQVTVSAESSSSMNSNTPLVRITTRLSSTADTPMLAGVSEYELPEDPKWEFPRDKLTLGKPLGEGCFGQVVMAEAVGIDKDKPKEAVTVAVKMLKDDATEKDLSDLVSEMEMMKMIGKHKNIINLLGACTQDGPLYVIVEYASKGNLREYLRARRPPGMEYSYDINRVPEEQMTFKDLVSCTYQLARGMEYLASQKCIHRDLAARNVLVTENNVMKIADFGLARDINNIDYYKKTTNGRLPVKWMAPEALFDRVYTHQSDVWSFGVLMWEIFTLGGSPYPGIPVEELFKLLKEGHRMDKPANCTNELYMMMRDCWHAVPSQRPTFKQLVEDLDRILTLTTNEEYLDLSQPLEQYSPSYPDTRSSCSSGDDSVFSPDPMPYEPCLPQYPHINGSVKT
Sequence of Fibroblast growth factor receptor 4 (Homo sapiens) (P22455 22-802 limits assumed): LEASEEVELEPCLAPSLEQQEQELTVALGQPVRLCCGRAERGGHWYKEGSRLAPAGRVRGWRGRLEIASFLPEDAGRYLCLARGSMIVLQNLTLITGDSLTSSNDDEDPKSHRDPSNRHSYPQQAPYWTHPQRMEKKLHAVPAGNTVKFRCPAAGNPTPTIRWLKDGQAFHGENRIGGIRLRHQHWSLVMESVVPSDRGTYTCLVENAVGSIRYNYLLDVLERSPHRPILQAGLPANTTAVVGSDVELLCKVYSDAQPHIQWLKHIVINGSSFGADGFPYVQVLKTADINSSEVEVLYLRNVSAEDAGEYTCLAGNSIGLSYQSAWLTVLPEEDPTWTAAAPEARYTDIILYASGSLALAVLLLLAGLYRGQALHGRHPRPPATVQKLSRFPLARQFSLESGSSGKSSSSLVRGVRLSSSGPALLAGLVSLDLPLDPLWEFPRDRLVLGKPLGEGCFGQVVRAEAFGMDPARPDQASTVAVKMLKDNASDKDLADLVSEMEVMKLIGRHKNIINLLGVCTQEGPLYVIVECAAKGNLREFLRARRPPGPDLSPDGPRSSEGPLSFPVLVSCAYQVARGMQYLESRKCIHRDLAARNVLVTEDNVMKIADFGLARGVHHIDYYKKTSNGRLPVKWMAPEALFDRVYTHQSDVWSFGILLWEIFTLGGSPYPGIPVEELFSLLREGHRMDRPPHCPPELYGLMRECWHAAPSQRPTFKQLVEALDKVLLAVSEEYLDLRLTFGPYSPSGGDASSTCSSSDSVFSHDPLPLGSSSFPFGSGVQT
Sequence of Receptor tyrosine-protein kinase erbB-4 (Homo sapiens) (Q15303 whole entry): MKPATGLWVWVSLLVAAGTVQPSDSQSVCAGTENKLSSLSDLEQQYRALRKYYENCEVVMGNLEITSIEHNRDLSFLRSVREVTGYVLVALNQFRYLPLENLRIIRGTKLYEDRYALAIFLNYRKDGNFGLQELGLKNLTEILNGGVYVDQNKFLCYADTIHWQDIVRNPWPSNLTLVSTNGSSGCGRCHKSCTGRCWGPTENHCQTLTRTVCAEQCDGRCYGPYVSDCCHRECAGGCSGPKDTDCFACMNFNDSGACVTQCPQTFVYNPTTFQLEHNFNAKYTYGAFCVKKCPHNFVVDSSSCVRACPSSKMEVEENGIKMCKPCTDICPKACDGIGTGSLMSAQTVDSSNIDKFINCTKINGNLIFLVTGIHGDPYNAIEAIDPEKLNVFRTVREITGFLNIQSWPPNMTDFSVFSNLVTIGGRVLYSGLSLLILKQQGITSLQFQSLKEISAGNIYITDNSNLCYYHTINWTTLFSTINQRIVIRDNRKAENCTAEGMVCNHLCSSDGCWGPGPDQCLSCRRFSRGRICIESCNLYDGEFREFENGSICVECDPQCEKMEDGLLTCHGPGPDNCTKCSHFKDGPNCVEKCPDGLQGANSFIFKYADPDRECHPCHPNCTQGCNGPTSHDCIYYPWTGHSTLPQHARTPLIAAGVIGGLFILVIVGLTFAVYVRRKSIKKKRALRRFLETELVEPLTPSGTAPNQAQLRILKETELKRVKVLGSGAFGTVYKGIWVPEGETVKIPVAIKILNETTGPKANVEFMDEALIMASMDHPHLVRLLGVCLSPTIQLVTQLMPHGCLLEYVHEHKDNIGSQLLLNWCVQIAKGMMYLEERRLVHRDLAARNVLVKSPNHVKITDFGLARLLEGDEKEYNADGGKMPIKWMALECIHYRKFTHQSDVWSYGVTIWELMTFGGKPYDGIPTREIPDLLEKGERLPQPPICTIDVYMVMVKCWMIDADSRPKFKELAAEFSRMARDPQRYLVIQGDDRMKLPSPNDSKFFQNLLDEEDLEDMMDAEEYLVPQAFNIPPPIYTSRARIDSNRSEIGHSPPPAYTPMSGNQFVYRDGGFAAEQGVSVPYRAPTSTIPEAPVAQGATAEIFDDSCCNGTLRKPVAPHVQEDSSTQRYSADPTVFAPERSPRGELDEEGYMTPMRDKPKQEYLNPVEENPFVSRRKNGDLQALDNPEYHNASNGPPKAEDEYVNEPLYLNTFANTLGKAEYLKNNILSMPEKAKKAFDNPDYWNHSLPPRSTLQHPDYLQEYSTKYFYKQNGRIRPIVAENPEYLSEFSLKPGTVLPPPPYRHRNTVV
Sequence of Fibroblast growth factor receptor 1 (Homo sapiens) (P11362 22-822 limits assumed): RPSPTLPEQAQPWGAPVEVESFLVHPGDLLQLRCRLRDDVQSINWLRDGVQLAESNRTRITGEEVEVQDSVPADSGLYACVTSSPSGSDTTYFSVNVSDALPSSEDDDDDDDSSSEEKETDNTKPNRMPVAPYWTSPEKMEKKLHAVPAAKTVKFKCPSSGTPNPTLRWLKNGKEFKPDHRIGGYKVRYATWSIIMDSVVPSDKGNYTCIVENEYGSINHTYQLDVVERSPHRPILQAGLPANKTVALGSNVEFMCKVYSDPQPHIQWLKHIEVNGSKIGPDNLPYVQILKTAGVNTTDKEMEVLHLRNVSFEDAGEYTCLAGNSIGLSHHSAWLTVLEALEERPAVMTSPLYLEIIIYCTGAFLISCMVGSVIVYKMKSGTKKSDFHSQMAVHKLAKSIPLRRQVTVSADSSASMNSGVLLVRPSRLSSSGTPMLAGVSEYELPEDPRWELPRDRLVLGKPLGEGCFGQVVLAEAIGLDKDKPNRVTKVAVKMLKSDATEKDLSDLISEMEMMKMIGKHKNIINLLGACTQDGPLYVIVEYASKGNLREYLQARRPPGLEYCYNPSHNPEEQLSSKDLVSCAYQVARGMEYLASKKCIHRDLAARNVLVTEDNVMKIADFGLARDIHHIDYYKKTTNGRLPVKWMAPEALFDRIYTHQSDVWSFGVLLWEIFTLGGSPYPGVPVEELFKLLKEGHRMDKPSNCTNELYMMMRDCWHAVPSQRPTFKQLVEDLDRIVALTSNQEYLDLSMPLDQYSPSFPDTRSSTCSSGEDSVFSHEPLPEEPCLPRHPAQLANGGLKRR

`O=C1Cc2c([nH]c3ccc([N+](=O)[O-])cc23)-c2ccccc2N1`: the residual activity in assay [1] was 81%; in [2], 106%; in [3] it was 107%; in assay [4] it was 124% (inactive); in [5] it was 113%; in assay [6] it was 74%. Also, the residual activity in assay [7] came to 59%; in [8], 125%; in [9] it was 109%; in assay [10], 112%; in assay [11] it was 102%.

As for `O=C1NC(=O)c2c1c1c3ccccc3[nH]c1n1cncc21`, the residual activity in assay [1] is 74%; in [4], 121% (inactive); in assay [5], 97%; in [12], 82%; in assay [13], 73%; in assay [14] it was 87%. The residual activity in assay [15] stood at 73%; in assay [16] it was 57%; in [17], 25%; in [6] it was 41%; in assay [7], 9%; in [18], 72%. Moreover, the residual activity in assay [19] stood at 32%; in assay [8], 76%; in [9], 41%; in assay [10], 102%; in [11] it was 80%.

`Nc1ncnc2c1c(-c1ccc(Oc3ccccc3)cc1)cn2C1CCCC1`: the residual activity in [1] was 70%; in assay [2], 108%; in assay [3] it was 101%; in assay [4], 104% (inactive); in assay [5] it was 117%; in assay [12], 99%. In addition, the residual activity was 89% in assay [13]; 0% in assay [14]; -4% in [15]; 116% in [16]; 46% in [17]; 13% in assay [6]. Also, the residual activity is -1% in assay [7]; 37% in assay [18]; 3% in assay [19]; 41% in [8]; 7% in assay [9]; 100% in assay [10]. Further, the residual activity in assay [11] is 46%; in [20], 100%.

`COc1cc2ncnc(Nc3cccc(Cl)c3)c2cc1OC`: the residual activity amounted to 24% in assay [1]; 121% in assay [5]; 45% in [12]; 5% in assay [13]; 35% in assay [14]; 4% in assay [15]. The residual activity in [16] amounted to 146%; in [7], 32%; in assay [18], 101%; in assay [19], 66%; in [8], 104%; in [9] it was 74%. Further, in assay [20], the residual activity came to 113%.

In the case of `O=c1cc(N2CCNCC2)oc2c(-c3ccccc3)cccc12`, the residual activity in assay [1] was 105%; in [2] it was 103%; in assay [12] it was 97%; in assay [14], 95%; in [15], 73%; in assay [16], 105%. The residual activity in assay [17] amounted to 88%; in [6] it was 105%; in [7], 84%; in [11], 67%.

With `CC(C)c1nn(-c2c(Cl)cccc2Cl)c2nc(Cc3ccc(OCCO)cc3)[nH]c(=O)c12`, the residual activity in assay [1] was 84%; in [5] it was 108%; in assay [12], 86%; in assay [13] it was 76%; in assay [14], 103%; in assay [15], 91%. In addition, the residual activity in assay [16] was found to be 109%; in assay [17] it was 66%; in assay [6], 70%; in assay [7] it was 27%; in assay [18], 108%; in assay [19], 86%. Moreover, the residual activity is 104% in assay [8], 99% in assay [9] and 100% in assay [20].

Source of the values: ChEMBL document CHEMBL2218924, “A broad activity screen in support of a chemogenomic map for kinase signalling research and drug discovery” (Biochem J, 2013).
